test system: HepG2; test: GSK_TCMDC: Percent inhibition of human HepG2 cell line. Test compounds present at 10uM.; format: functional

| Structure (SMILES) | Inhibition |
| --- | --- |
| CCCOc1cc(OCCC)cc(-c2ccc(C(=O)Nc3ccc4ccc(C)nc4c3)c(=O)[nH]2)c1 | 11% |
| CCCN(CCC)CCCNc1ccc(C(=O)Nc2ccc(OCC)cc2)cc1[N+](=O)[O-] | 7% |
| CC(C)N1CCC(N(Cc2ccc(-c3ccc(C(F)(F)F)cc3)cc2)C(=O)Cn2c(SCc3cccc(F)c3F)nc(=O)c3ccccc32)CC1.O=C(O)C(O)C(O)C(=O)O | 74% |
| CC(C)N1CCN(C(=O)c2ccc(CNCCCN3CCN(c4cccc(Cl)c4Cl)CC3)s2)CC1.Cl | 51% |
| Cc1ccc(CN2CCCN(Cc3cccc(NC(=O)c4ccc(-c5ccccc5)cc4)c3)CC2)cc1C.O=C(O)C(F)(F)F | 43% |
| CC(=O)c1ccccc1C(=O)N1CCOc2ccc(C(O)C(c3ccccc3)c3ccccc3)cc2C1 (stereo not given) | 10% |
| CC(=O)N(C)c1cccc(C(=O)Nc2ccc(-c3cccc(-c4nc5cccc(C)c5[nH]4)c3)cc2)c1 | 86% |
| O=C(/C=C/c1ccc(Cl)c(Cl)c1)N1CCC(CCN2CCC(c3c[nH]c4ccccc34)CC2)CC1 | 56% |
| CNCCNCc1ccc(-c2ccc(-c3nc4cccc(C)c4[nH]3)cc2)cc1.O=C(O)C(F)(F)F | 19% |
| CC(=O)Nc1ccc(C(=O)N2CCN(c3ccnc4cc(Cl)ccc34)CC2)cc1.O=C(O)C(F)(F)F | 2% |
| Nc1nccc2ccc(-c3ccnc(NCc4cccnc4)n3)cc12 | 11% |
| CN(c1ccc(NC(=O)Nc2cc(C(F)(F)F)ccc2F)cc1)c1ccnc(NCCN2CCCC2)n1.O=C(O)C(F)(F)F | 94% |
| CC1=C(C(=O)OC(C)C)C(c2ccccc2Cl)C2=C(CC(c3ccccc3)CC2=O)N1 (stereo not given) | 15% |
| CNC(=O)NC1=NC(C)(C)N(OCc2ccc(Cl)c(Cl)c2)C(NC(=O)NC)=N1 | 1% |
| O=C(Nc1ccc(-c2ccccc2)cc1)Nc1cccc(Cn2cnc(N3CCCNCC3)cc2=O)c1.O=C(O)C(F)(F)F | 8% |
| Cc1c(Cc2ccccc2Cl)cnc2nc(N)nc(N)c12.Cl | 67% |
| COc1ccc(CC2(CO)CCN(Cc3ccc(O)c(Cl)c3)CC2)cc1 | 0% |
| O=C(O)C(F)(F)F.O=C1COC(c2ccccc2)(c2ccccc2)CN1CC1CCN(Cc2ccc(O)cc2Cl)C1 (stereo not given) | 53% |
| CCCC(=O)c1cnc2c(OCCCc3c[nH]cn3)cccc2c1Nc1c(C)cccc1C | 20% |
| O=C(Nc1ccccc1Oc1ccccc1)NC1CCN(c2ccnc3cc(Cl)ccc23)C1.O=C(O)C(F)(F)F (stereo not given) | 0% |

| Structure (SMILES) | Inhibition |
| --- | --- |
| Cc1ccc2[nH]c(-c3ccc(C=CC(=O)NC4CCN(Cc5ccccc5)CC4)cc3)nc2c1 | 9% |
| O=C(Nc1ccccc1)N(Cc1ccc(-c2cccc(CNC3CCCC3)c2)cc1)C1CCN(Cc2ccccc2)CC1.O=C(O)C(F)(F)F | 43% |
| COC(=O)c1c(NC(=O)c2cccc(C(F)(F)F)c2)sc2c1CCN(Cc1ccccc1)C2.Cl | 9% |
| O=C(O)C(F)(F)F.c1ccc2[nH]c(-c3ccc(-c4ccc(CNCCc5ccncc5)cc4)s3)nc2c1 | 28% |
| Oc1ccccc1CN1CCC2(CCCN(Cc3ccccc3F)C2)C1 (stereo not given) | 13% |
| COc1ccc(-c2ccc(NC(=O)c3ccc(C#N)cc3)cc2)cc1CN(C)CCO.O=C(O)C(F)(F)F | 41% |
| Nc1nc(N)c2c(Oc3cccc4ccccc34)cccc2n1 | 42% |
| CN(C)c1ccc(NC2=NC(N)=NC(C)(C)N2)cc1 | 0% |
| Nc1ncc(-c2cn[nH]c2)cc1-c1nc2ccc(Cl)cc2[nH]1 | 46% |
| CN1CCCC(CN2CCN(Cc3cccc(-c4ccc(-c5nc6cc(F)ccc6[nH]5)cc4)c3)CC2)C1.O=C(O)C(F)(F)F (stereo not given) | 78% |
| CC(C)(C)c1ccc(NC(=O)c2ccc(CN3CCCN(Cc4cccc(C#N)c4)CC3)cc2)cc1.O=C(O)C(F)(F)F | 54% |
| COc1ccc(-c2nc(NC(=O)CS(=O)(=O)c3ccccc3)sc2C)cc1 | 7% |
| CCCc1cc(N2CCC(N3CCCC3)CC2)nc(Nc2ccc(Cl)cc2)n1 | 29% |
| CC(C)(CNCc1ccc(Cl)c(Cl)c1)c1nc(-c2ccc(Cl)c(O)c2)c(-c2ccncc2)[nH]1.Cl | 43% |
| COC(=O)c1cc2cccc(NC[C@@H](C)NC[C@H](O)c3cccc(Cl)c3)c2[nH]1 | 0% |
| COc1ccc(CCNC(=O)c2ccc(-n3cc(NC(=O)c4cccnc4)cn3)cc2)cc1OC | 17% |
| CC(O)C1CCCCN1C(=O)c1ccc(-c2ccc(-c3nc4cc(F)ccc4[nH]3)cc2)cc1 (stereo not given) | 43% |
| COC(=O)c1cccc(NC(=O)NC2CCN(c3ccnc(NCc4ccc(F)cc4)n3)CC2)c1 | 29% |
| COc1ccccc1C1CCN(C2CCC(NC(=O)/C=C/c3cccc(Cl)c3F)CC2)CC1 (stereo not given) | 50% |
| CN(CCN)Cc1ccc(-c2ccc(-c3nc4cc(C(F)(F)F)ccc4[nH]3)s2)cc1.O=C(O)C(F)(F)F | 37% |
